Source: PubChem (National Center for Advancing Translational Sciences (NCATS))
In the library only some 12% were active in any assay of this set; here they are far more common.
Pf growth 96h: P. falciparum growth inhibition at 96 hours. P. falciparum luciferase reporter growth, 96 h. Potency, µM (highest dose often 28.7 µM), for inactives: at the top dose activity change, negative = inhibition, usual class: inhibitors. hit rate 6.9% among 320,000. AID 504834; also: % is scaled to controls: 0 for no effect and ±100 for the full control effect
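Parasite growth measured via integrated firefly luciferase reporter in P. falciparum. Infected erythrocytes at 2% hematocrit, 0.05% parasitemia final were treated 96 hours at 37 C under 5% CO2, and luminescence was read.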
Pf growth 48h: P. falciparum growth inhibition at 48 hours (one generation). Potency, µM (titrated, usually from 28.7 µM), inactives show top-dose activity change, negative = inhibition, most hits filed as inhibitors. P. falciparum luciferase growth in erythrocytes, 48 h. hit rate 5.9% among 310,000; also: % is scaled to controls: 0 for no effect and ±100 for the full control effect
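In quantitative HTS format, infected erythrocytes bearing luciferase-reporter parasites were treated for a single generation at 37 C. Luminescence after adding detection reagent served as the growth measure.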
AMA1 RON2 block: AMA1-RON2 (P. falciparum) interaction inhibition | AlphaScreen AMA1-biotinylated RON2 peptide binding | AID 720542 | Potency, µM (series often up to 58.2 µM), for the others: at the top dose activity change, negative = inhibition, actives largely listed as inhibitors | hit rate 0.2% among 360,000;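 also: 0% = vehicle wells and -100% = peptide control; nearly all actives have a fitted effect of over 45% in size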
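AMA1 (3D7) with his tag at 25 nM final met compounds first, then biotinylated RON2 peptide at 25 nM; detection used donor plus acceptor beads, 10 µg/mL apiece, read by AlphaScreen after 30 min at room temperature.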
SARS PLP yeast: inhibitors of SARS-CoV papain-like protease in yeast. AID 485353. hit rate 0.19% among 330,000. S. cerevisiae expressing SARS-CoV PLpro, growth rescue. Potency, µM (titrated, usually from 32.9 µM), for the others: at the top dose activity, positive = growth rescue, actives largely listed as activators; calls by dose curve; also: 0% is about no effect; nearly all actives have a fitted effect of over 55% in size
HCV inhibitor: HCV inhibition; Potency, µM (doses to about 41.8 µM), without a hit: at the highest dose activity change, negative = inhibition, actives largely listed as inhibitors; AID 651820; Huh7.5.1 HCVcc-Cre infection, luciferase reporter, 44 h; hit rate 3.4% among 340,000; also: % is scaled to controls: 0 for no effect and ±100 for the full control effect
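After 44 h co-culture of compound, cells and HCVcc-Cre (~0.5 moi), substrate is added for 15 min at room temperature and luciferase measured over 15 sec. Cells were seeded at 1,000/well and pre-cultured 4 h.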
NS1 inh: influenza NS1 inhibition; Potency, µM (top dose mostly 46.1 µM), for the others: top-dose activity, positive = more growth; hit rate 0.4% among 270,000; calls by dose curve; also: actives are rising curves; nearly all actives have a fitted effect of over 50% in size
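Compounds were scored for reversing the slow growth caused by influenza A NS1 in S. cerevisiae, measured by optical density at 600 nm. Assay medium contained 2% galactose at pH 6.0; NS1-free yeast of the same strain were the positive control.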
* = called active by the depositor; ? = inconclusive; nt = no result shown; ! = not active in a repeat. Unless noted, calls follow the shape of the dose curve; as a rule, active = well fitted curve in the direction sought with a large enough effect; inconclusive = small, poorly fitted or top-dose-only effect, or another doubt; inactive = no such curve, though single readings can be large; an effect the other way counts as inactive or inconclusive. Potency is read from the fitted curve at half-maximal effect.

SMILES	Pf growth 96h	Pf growth 48h	AMA1 RON2 block	SARS PLP yeast	HCV inhibitor	NS1 inh
CCOC(=O)CN1C(=O)/C(=C/c2ccccc2Br)Oc2ccccc21	2.1µM*	14%	12%	1%	9%	4%
Cc1ccc(NC(=O)Cn2c(=O)n(Cc3ccco3)c(=N)c3c4c(sc32)COC(C)(C)C4)cc1	?	?	3%	-1%	3.2µM*	-48%
O=C(NCCN1CCOCC1)/C(=C/c1ccco1)NC(=O)c1ccccc1	97%	-6%	-12%	20%	16%	2%
Cc1c(C(=O)Nc2ccc(-c3nnc4n3CCCCC4)cc2)oc2ccc(Br)cc12	11%	25%	-10%	-8%	11µM*	?
COc1ccc2cc3cc(C(=O)NCc4cccs4)oc3nc2c1	-6%	5.9µM*	-7%	-11%	-19%	2%
CCOC(=O)c1cnc2c(C(=O)OC)cccc2c1NCc1ccco1	nt	?	37%	0%	4%	0%
Cc1cc(C(F)(F)F)c2c(n1)sc1c(O)cc(=O)[nH]c12	nt	1%	-4%	13%	?	29%
N#Cc1ncc(-c2ccc3c(c2)OCCOCCOCCOCCOCCO3)nc1C#N	12µM*	?	-10%	18%	?	-71%
CCCCC1=CC2=CC(=O)C(C)(OC(=O)CC)C(=O)C2=CN1Cc1ccccc1 (centres undefined)	?	?	-12%	-6%	-7%	3%
Cc1ccc2[nH]c(=O)c(CN(Cc3nnnn3Cc3ccccc3)C3CCCC3)cc2c1	-20%	13µM*	-2%	-1%	?	-33%
Cc1c(C(=O)NCCNc2ncc(C(F)(F)F)cc2Cl)cccc1[N+](=O)[O-]	1%	-19%	-11%	1%	11µM*	-3%
COc1cc(NC(=S)NCCC(c2ccccc2)c2ccccc2)cc(OC)c1	?	13µM*	72%	?	22µM*	8%
CCOC(=O)c1cnc2c(C)cccc2c1NCc1ccco1	?	?	-1%	-6%	11µM*	-9%
CC1CCN(C2=C(NS(=O)(=O)c3ccc(Br)cc3)C(=O)c3ccccc3C2=O)CC1	?	?	13µM*	-17%	5%	26%
COc1ccc(S(=O)(=O)Nc2ccc3c(c2)CC(=O)N([C@@H](C)CO)C[C@H](C)[C@@H](CN(C)S(=O)(=O)c2ccc(F)cc2)O3)cc1	nt	nt	0%	-12%	14%	nt
CCN(CC)CCOc1ccc(/C(=C(\Cl)c2ccccc2)c2ccccc2)cc1	2.3µM*	2.1µM*	?	nt	11µM*	nt
O=C(Nc1nc(-c2cccs2)cs1)c1ccc(S(=O)(=O)N2CCCCC2)cc1	-7%	?	-6%	-4%	18µM*	-31%
COc1ccc(-c2cc(C(F)F)n3ncc(C(=O)N4CCN5CCCC5C4)c3n2)cc1 (centres undefined)	9.3µM*	?	-8%	2%	?	-3%
Cc1cccc(-c2cc3nc4c(c(N5CCOCC5)n3n2)CCCC4)c1	75%	?	16%	-28%	?	-80%
COCCn1c(SCC(=O)Nc2ccccc2OC)nc2ccccc2c1=O	-28%	-16%	4%	-4%	?	-27%
COC(=O)c1ccc(NC(=O)C(OC)c2ccccc2)cc1 (centres undefined)	2%	-4%	-6%	-1%	3%	2%
Cc1cccc(C)c1NC(=O)C(c1ccc(C#N)cc1)n1c(=O)c(-c2ccco2)nc2ccccc21 (centres undefined)	nt	nt	0%	nt	nt	nt
Cc1cccc(NC(=O)C(C)Oc2ccc(C)nc2[N+](=O)[O-])c1 (centres undefined)	nt	nt	-10%	-2%	-4%	nt
COc1ccc2sc(/C=C/c3ccccc3O)[n+](C)c2c1	-2%	3%	-18%	-2%	-16%	nt
Oc1ccc(Cl)cc1C(C#Cc1ccccc1)N1CCOCC1 (centres undefined)	10µM*	?	-5%	-16%	0%	29%
SMILES	Pf growth 96h	Pf growth 48h	AMA1 RON2 block	SARS PLP yeast	HCV inhibitor	NS1 inh
Brc1ccc(CNc2cc3c(cc2Br)OCCO3)cc1	-6%	14%	13µM*	-17%	-5%	nt
Cc1nc(N2CCN(S(=O)(=O)c3ccccc3C#N)CC2)c2c(-c3cccs3)csc2n1	?	?	-13%	0%	10µM*	nt
O=C(NC1C/C(=N/O)c2cc3c(cc21)OCO3)C(F)(F)F (centres undefined)	9%	0%	7%	0%	3%	-1%
O=C(CCC(=O)N1CCN(c2ccccc2F)CC1)N1CCN(c2ccc(F)cc2)CC1	?	-13%	-9%	-8%	?	-17%
O=[N+]([O-])c1ccccc1S(=O)(=O)N1CCN(c2ccccc2)CC1	0%	10%	0%	-6%	11%	-11%
CN(C)CCN(C(=O)C1=COCCO1)c1nc2ccc(F)cc2s1	nt	nt	-15%	nt	2%	nt
CCCC(=O)N/C(N)=N/c1nc(C)c2cc(C)ccc2n1	2.6µM*	2.6µM*	4%	-1%	6.3µM*	-3%
COc1ccc(S(=O)(=O)N2CCCCC2)cc1NC(=O)CCC(=O)N1CCC(c2ccccc2)=N1	nt	nt	-4%	nt	-3%	nt
CCOc1cc(NCc2ccccc2)c2ncn(C(C)C)c2c1	nt	nt	25µM*	nt	2.5µM*	nt
O=C(CSc1nnc(CNC(=O)c2ccco2)o1)Nc1ccccc1F	-10%	10%	4%	-4%	8%	-15%
CN(C)C(CNC(=O)C1CC(=O)N(Cc2ccccc2)C1)c1ccccc1 (centres undefined)	28%	-7%	11%	-1%	2%	nt
COc1cc2c(cc1OC)C1(Nc3c-2c(-c2ccccc2)nn3-c2ccccc2)C(=O)Nc2ccccc21 (centres undefined)	175%	nt	-9%	?	13µM*	16%
Cc1nc(C(F)(F)F)ccc1C(=O)N1CCC1(C)C(=O)NS(C)(=O)=O (centres undefined)	nt	nt	-4%	nt	nt	nt
CCC(c1nnnn1CCc1ccccc1)N(Cc1ccco1)Cc1cc2cc(C)cc(C)c2[nH]c1=O (centres undefined)	-19%	12µM*	-11%	-2%	10µM*	2%
COCCNC(=S)N1CCN(Cc2ccc3c(c2)OCO3)CC1	?	-2%	1%	-4%	8%	11%
COC(=O)[C@@]12C[C@@H](CC(=O)NCCC(C)C)C(=O)N(Cc3ccc4c(c3)OCO4)C1=CCC(C)(C)C2	nt	nt	-17%	nt	nt	nt
COc1ccc(N2C(=O)CC(=O)NC2=O)cc1	-5%	28%	-4%	0%	2%	4%
Cc1cccn2c(=O)c3c(nc12)N1CCCCCC1C1(C3)C(=O)N(C)C(=O)N(C)C1=O (centres undefined)	2.6µM*	?	-7%	1%	18%	1%
CCOC(=O)[C@H]1[C@H]2COc3ccc(Br)cc3[C@@H]2N2C(=O)CN(Cc3ccc(F)cc3)C(=O)[C@@]12C	?	13µM*	9%	-13%	-27%	nt
CCOc1ccc(N(C(=O)c2cnccn2)C(C(=O)NC2CCCCC2)c2ccc(O)cc2)cc1 (centres undefined)	10%	-13%	-18%	0%	-12%	-3%
